Compound activity deposited in PubChem by National Center for Advancing Translational Sciences (NCATS).
VDR inhibitor – inhibitors of human vitamin D receptor. P11473. VDR-SRC2-3 peptide fluorescence polarization, 2 h. Potency, µM, actives largely listed as inhibitors. 400,000 tested, 0.93% active
Target sequence (P11473 whole entry, looked up): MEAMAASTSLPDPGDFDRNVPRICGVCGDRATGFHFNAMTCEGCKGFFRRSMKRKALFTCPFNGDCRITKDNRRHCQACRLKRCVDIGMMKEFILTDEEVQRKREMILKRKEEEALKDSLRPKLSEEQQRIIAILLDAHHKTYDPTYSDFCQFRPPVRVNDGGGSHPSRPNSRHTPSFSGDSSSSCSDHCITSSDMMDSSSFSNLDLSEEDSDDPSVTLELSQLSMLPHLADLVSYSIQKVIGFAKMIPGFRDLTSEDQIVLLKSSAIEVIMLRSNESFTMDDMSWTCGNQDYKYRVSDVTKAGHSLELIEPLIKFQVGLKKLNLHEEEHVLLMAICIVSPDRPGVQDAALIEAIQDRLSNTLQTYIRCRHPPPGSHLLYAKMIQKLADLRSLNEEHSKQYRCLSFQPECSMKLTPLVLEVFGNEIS
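Inhibition of the VDR/SRC2-3 peptide interaction is quantified by fluorescence polarization. Compounds (23 nl, pintool) incubate with the reagents for 2 hours at ambient room temperature.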
G9a block – G9a (human) methyltransferase inhibition; Q96KQ7; G9a H3K9 monomethylation, AlphaScreen, 2 h; Potency, µM (titrated, usually from 102 µM), hits mostly inhibitors; 350,000 tested, 8.8% active; further: nearly all actives have a fitted effect of over 75% in size
Target sequence (Q96KQ7 913-1193 limits assumed): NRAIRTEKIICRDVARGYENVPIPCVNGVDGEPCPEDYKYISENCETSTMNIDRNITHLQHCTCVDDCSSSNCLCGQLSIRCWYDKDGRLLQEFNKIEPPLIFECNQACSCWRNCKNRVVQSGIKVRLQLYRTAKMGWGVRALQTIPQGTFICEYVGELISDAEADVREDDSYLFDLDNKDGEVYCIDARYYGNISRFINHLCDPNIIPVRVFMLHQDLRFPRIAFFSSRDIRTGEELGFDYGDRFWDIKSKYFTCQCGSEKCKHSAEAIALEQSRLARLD
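Methyltransferase reactions run at room temperature for 2 h (20 nM enzyme, 500 nM biotin-H3K9 peptide, 20 uM SAM) after a 15 min compound preincubation; product detected by AlphaScreen beads and anti-H3K9me1 antibody.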
JMJD2A Tudor inh – blocks the human JMJD2A Tudor domain; Potency, µM (top dose mostly 114 µM), actives largely listed as inhibitors; O75164; AlphaScreen JMJD2A-Tudor / H3K4me3 peptide binding; 390,000 tested, 4.4% active; further: nearly all actives have a fitted effect of over 50% in size
PLK1 PBD block – PLK1 (human) polo-box domain binding inhibition; P53350; Plk1 PBD binding of FITC phosphopeptide, fluorescence polarization; Potency, µM, usual class: inhibitors; 360,000 tested, 2.8% active; further: series mostly up to about 57 µM; nearly all actives have a fitted effect of over 65% in size
BAZ2B block – BAZ2B (human) inhibition. AID 504333. AlphaScreen BAZ2B-H3K14Ac peptide displacement. 360,000 tested, 4.4% active. Q9UIF8. Potency, µM (top dose mostly 114 µM), usual class: inhibitors; further: nearly all actives have a fitted effect of over 60% in size
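AlphaScreen displacement of biotin-H3(5-23)K14Ac peptide (50 nM final) from BAZ2B (50 nM final) in PBS pH 7.4, 0.01% Tween-20; complex preformed 30 min RT, then compounds (top 110 uM) 30 min RT, beads 20 min dark.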
HP1b binding inh – inhibitors of HP1-beta chromodomain binding to methylated histone tails; 390,000 tested, 0.56% active; AID 540317; Potency, µM (highest dose often 114 µM), hits mostly inhibitors; P83916; AlphaScreen HP1-beta / biotin-H3K9me3 peptide binding; further: nearly all actives have a fitted effect of over 70% in size
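Compound inhibition of the preformed complex between 50 nM HP1-beta and 50 nM biotinylated H3K9me3 peptide was read by AlphaScreen. Buffer was PBS pH 7.4 with 0.01% Tween-20. Incubations ran 30 min at room temperature, with 10 ug/mL donor/acceptor beads.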
Of the large screens only hits and unclear results are named; the others gave an inactive call; ! = repeats disagree. Only some compounds are listed: those with a hit (about 11% of all), similar ones and a draw of the others. The call rests on the fitted dose curve; in most records, active means well fitted curve in the direction sought with a large enough effect; inconclusive means small, poorly fitted or top-dose-only effect, or another doubt; inactive means no such curve, though single readings can be large; an effect the other way counts as inactive or inconclusive.

N#Cc1c(Nc2ccc(F)cc2)sc(C(=O)c2ccccc2)c1N	VDR inhibitor inconclusive
O=C(/C=C/c1ccccc1)NC(NC(=S)Nc1ccc(Cl)cc1)C(Cl)(Cl)Cl (stereo not drawn)	VDR inhibitor inconclusive, PLK1 PBD block 27µM
Cc1[nH]c2ccccc2c1CC#N	none
OCCc1c[nH]c2ccc(OCc3ccccc3)cc12	none
CCCCN1C(=O)C(O)=C(C(C)=O)C1c1ccccc1 (stereo not drawn)	G9a block 50.1µM, BAZ2B block inconclusive
CC(=O)N1CCc2cc(Br)cc(S(=O)(=O)N3CCN(c4cccc(C)c4)C(C)C3)c21 (stereo not drawn)	G9a block inconclusive, JMJD2A Tudor inh inconclusive, BAZ2B block inconclusive (no result: PLK1 PBD block)
CC(C)N(C(=O)[C@H]1C[C@H](CC(=O)NC(C)(C)C)C(=O)N2CCc3c([nH]c4cc(-c5ccco5)ccc34)[C@]12C)C(C)C	VDR inhibitor inconclusive, JMJD2A Tudor inh 50µM, PLK1 PBD block 21µM, HP1b binding inh inconclusive (no result: G9a block, BAZ2B block)
CCOc1ccc(N2C(=O)CC(NCCNc3ccc([N+](=O)[O-])cn3)C2=O)cc1 (stereo not drawn)	G9a block 3.2µM
Cc1cccc(NC(=O)CN(CC2CCCO2)C(=O)c2ccc(S(C)(=O)=O)cc2)c1C (stereo not drawn)	none
CCOC(=O)c1c(-c2ccccc2)oc2ccc(NS(=O)(=O)c3ccc(C)cc3C)cc12	none (no result: PLK1 PBD block)
N#Cc1c2c(c(Nc3ccc(O)cc3)n3c1nc1ccccc13)CCC2	G9a block 1.3µM
CCOc1ccccc1C1NC(=O)NC(C)=C1C(=O)OCc1ccccc1 (stereo not drawn)	none
CCOC(=O)C1=C(C)N=c2s/c(=C\c3cccn3C)c(=O)n2C1c1cccc(OC)c1OC (stereo not drawn)	G9a block inconclusive, JMJD2A Tudor inh inconclusive, BAZ2B block inconclusive
COc1ccc(-c2cnnc(N/N=C/c3ccc(C)o3)n2)cc1	VDR inhibitor 45µM, JMJD2A Tudor inh 14µM, PLK1 PBD block 6µM
C/C(=N/NC(=O)CNC(=O)c1ccc2c(c1)OCO2)c1ccc2c(c1)CCCC2	none (no result: BAZ2B block)
O=[N+]([O-])c1cccc(-c2csc(Nc3ccccc3)n2)c1	G9a block 40µM, JMJD2A Tudor inh inconclusive, BAZ2B block inconclusive
CCCCn1c(SCN2C(=O)c3ccccc3C2=O)nc2cc(S(N)(=O)=O)ccc21	G9a block 40µM
COc1cccc(NC(=O)C2CCN(Cc3cnn(-c4ccccc4)c3-n3cccc3)CC2)c1	G9a block inconclusive, JMJD2A Tudor inh inconclusive
CCOC(=O)C1CCN(c2nc(N)c3c(N)nc(SCC(=O)O)cc3c2C#N)CC1	VDR inhibitor inconclusive, G9a block 8.9µM, PLK1 PBD block 11µM, BAZ2B block 40µM, HP1b binding inh 18µM
Cc1ccc(Cn2c(SCC(=O)NCc3ccccc3)nc3ccsc3c2=O)cc1	none (no result: PLK1 PBD block)
COc1ccccc1NC(=O)/C(C#N)=C/c1cc([N+](=O)[O-])ccc1N1CCCC1	PLK1 PBD block 10.6µM
O=C(Nc1nccs1)c1ncc(Cl)c(Cl)c1Cl	G9a block 45µM
O=C1C[C@@H](c2ccc(O)c(O)c2)Oc2cc(O[C@H]3O[C@@H](CO)[C@H](O)[C@@H](O)[C@@H]3O)cc(O)c21	none (no result: G9a block, JMJD2A Tudor inh, PLK1 PBD block, BAZ2B block, HP1b binding inh)
O=C(CC(c1ccco1)C1CCCCC1=O)c1ccco1 (stereo not drawn)	G9a block 56µM, BAZ2B block inconclusive
CCCCn1c(N)c(N(CC(C)C)C(=O)c2cc(C)oc2C)c(=O)[nH]c1=O	G9a block inconclusive
O=C(O)CN1C(=O)C2C3CC(C2C1=O)C1C(c2ccc(F)cc2)c2sc(=O)[nH]c2SC31 (stereo not drawn)	G9a block 45µM, PLK1 PBD block inconclusive
Cc1ccc(-c2cc(-c3ccc(F)cc3)c(C#N)c(N)n2)o1	VDR inhibitor inconclusive, G9a block 8.91µM, JMJD2A Tudor inh 39.8µM, PLK1 PBD block inconclusive
Cc1cccc(/C=N/Nc2nncc3ccccc23)c1	none (no result: BAZ2B block)
COc1ccc(-n2nc([N+](=O)[O-])c(=NCCC3=CCCCC3)n2O)cc1	G9a block 32µM, JMJD2A Tudor inh 40µM, BAZ2B block 20µM, HP1b binding inh 45µM
N#Cc1c(Nc2ccccc2)sc(C(=O)c2ccccc2)c1N	G9a block 10µM, JMJD2A Tudor inh inconclusive, BAZ2B block inconclusive
Cc1ccc(S(=O)(=O)N2CCCCC2)cc1NC(=O)CSc1ncn[nH]1	none
COc1ccc(N2CCN(CC(=O)Nc3cccc(S(=O)(=O)N4CCOCC4)c3)CC2)cc1	G9a block 14µM, JMJD2A Tudor inh 7.9µM, BAZ2B block 35µM
CCCCn1nc(-c2ccccc2)c2nc3ccccc3nc21	none (no result: VDR inhibitor, G9a block, JMJD2A Tudor inh, PLK1 PBD block, HP1b binding inh)
CCOC(=O)c1cc(S(=O)(=O)N2CCN(c3cccc(C)c3)C(C)C2)[nH]n1 (stereo not drawn)	G9a block 14.1µM, JMJD2A Tudor inh inconclusive, BAZ2B block inconclusive (no result: PLK1 PBD block)
Cc1cccc(C(=O)NNC(=O)C(=O)NC(C)(C)C)c1	G9a block 28µM, JMJD2A Tudor inh inconclusive, BAZ2B block inconclusive
CCCOc1ccc(C2C(C(=O)c3cc4ccccc4o3)=C(O)C(=O)N2c2cc(C)on2)cc1 (stereo not drawn)	VDR inhibitor inconclusive, G9a block 32µM, JMJD2A Tudor inh inconclusive, PLK1 PBD block inconclusive
COC(=O)c1cc(NCc2c(F)cccc2Cl)ccc1N1CCOCC1	none
COc1cccc(/C=C/C(=O)c2ccc(NC3=NCCCS3)cc2)c1	VDR inhibitor inconclusive, G9a block 45µM, JMJD2A Tudor inh inconclusive, BAZ2B block inconclusive
C/C(=N\NC(=O)c1c[nH]c2ccccc12)c1ccccn1	JMJD2A Tudor inh 50.1µM, BAZ2B block 10µM
Cc1cccc(-n2c(SCc3cc(=O)n4ccsc4n3)nc3ccccc32)c1	G9a block 5µM, JMJD2A Tudor inh inconclusive
COc1ccccc1S(=O)(=O)CC(O)COc1ccc(F)cc1Cl (stereo not drawn)	none
Cc1ccccc1CN1C2=NCCN2c2ccccc21	PLK1 PBD block 27µM
CCOc1cc(S(=O)(=O)NCCc2c(C)[nH]c3ccc(C)cc23)ccc1F	JMJD2A Tudor inh 50µM, BAZ2B block 35µM (no result: PLK1 PBD block)
O=c1c2ccccc2c(/C=N/n2cnnc2)c(O)n1-c1ccccc1	JMJD2A Tudor inh 89µM, BAZ2B block inconclusive
S=c1nn[nH]c2ccccc12	JMJD2A Tudor inh 11µM, PLK1 PBD block 27µM (no result: G9a block, BAZ2B block)
COc1ccccc1N1CCN(C(c2ccccn2)c2nnnn2C2CCCCC2)CC1 (stereo not drawn)	none
Cn1c(=O)c2c(n3c4ccccc4nc13)NC(=O)CC2c1ccccc1F (stereo not drawn)	none (no result: PLK1 PBD block)
CCOC(=O)C1=C(O)C(=O)N(CCCn2ccnc2)C1c1ccc(OC)cc1 (stereo not drawn)	G9a block 44.7µM (no result: VDR inhibitor, JMJD2A Tudor inh, PLK1 PBD block, HP1b binding inh)
COCc1cc(C)n(CC(=O)Nc2ccc(NC(C)=O)cc2)c(=O)c1C#N	none (no result: PLK1 PBD block)
CCCCC(=O)NC(=S)Nc1cccc(NC(=O)c2ccccc2)c1	G9a block 50µM
